Measurements taken from ChEMBL document CHEMBL3988442, “University of Dundee, Small-Polar-MMV Screening Library” (2021).
Screen size: about 66,000 compounds; about 960 (1.5%) showed an effect of 50% or more. Many of the other results were omitted from the sample, so strong results are more common in it than they were.

Test system: Trypanosoma brucei
Assay: Trypanosoma brucei 72 hour study
Type: functional, organism-based
Parameters: scale not given: in the data most compounds retested in dose-response had high values

| SMILES | Percent Effect (30.3 µM, […]) | Percent Effect (30 µM, 30.03 µM) |
| --- | --- | --- |
| CC[C@@H]1N(Cc2ccc(F)cc2)CCC[C@]12CCC(=O)N2CCOC.O=C(O)C(F)(F)F | -80.81% |  |
| O=C(CCc1ccco1)N1CCc2[nH]nc(COc3ccccc3)c2C1 |  | -57.79% |
| Cc1cccc(N2CCC3(CCN(C(=O)c4cccnc4)CC3)C2)n1.O=C(O)C(F)(F)F.O=C(O)C(F)(F)F |  | 38.81% |
| CCOc1ccc(C(=O)N2CCCC(c3nccn3C)C2)cc1OCC (configuration not stated) |  | -33.07% |
| Cn1nc(C(=O)NCc2cccs2)c2c1CCS(=O)(=O)C2 | -10.45% |  |
| Cc1nn(C)c2cnn(CC(=O)NCc3ccccc3F)c12 | -20.3% |  |
| Cc1nsc(C(=O)NCCCc2ccccc2)n1 |  | -6.915% |
| Cc1cc(NC(C)c2nnn[nH]2)n2nc(C)c(C)c2n1 (configuration not stated) |  | 85.64% |
| CCCc1cncnc1N1CCC(NCCc2ccc(O)cc2)CC1 |  | -6.649% |
| CC(C)CC(=O)N1CC[C@H]2N(C)CC[C@@]2(C(=O)Nc2ccccc2)CC1.O=C(O)C(F)(F)F |  | -17.6% |
| Cc1nc(CCN)cc(N2CCC(O)(c3ccccc3)C2)n1 (configuration not stated) |  | -28.3% |
| CCC1CN(C)c2ccccc2CN1CCn1cncn1 (configuration not stated) |  | 56.46% |
| CC(C)CC(=O)N1CC(=O)c2sc(Nc3ccc(C#N)cc3)nc2C1 | -13.31% |  |
| CN1CCC(N2Cc3nc(N)ncc3C2=O)CC1 | -14.03% |  |
| CC(C)c1cc(C2CCN(C(=O)Cn3cnc4ccccc43)CC2)[nH]n1 |  | -44.45% |
| Cc1ccc(N2CCC3(CN(Cc4ccncc4)CCC3(F)F)C2)nn1.O=C(O)C(F)(F)F.O=C(O)C(F)(F)F (configuration not stated) | -39.6% |  |
| Cc1nc(CNC(=O)N2CCN(c3ccc(Cl)cn3)CC2)sc1C | 8.84% |  |
| CCCN1CCCC(O)(c2nc(C)c(COc3ccccc3)s2)CC1 (configuration not stated) | 37.82% |  |
| CN1CCN(Cc2ccncc2)C(=O)C12CCN(Cc1ccsc1)CC2.O=C(O)C(F)(F)F.O=C(O)C(F)(F)F.O=C(O)C(F)(F)F | -53.7% |  |

| SMILES | Percent Effect (30.3 µM, […]) | Percent Effect (30 µM, 30.03 µM) |
| --- | --- | --- |
| Cn1ccnc1-c1ccc(NCCC2COc3ccccc3O2)nn1 (configuration not stated) |  | -17.77% |
| COC(=O)c1ccc2c(-c3ccnc(N[C@@H](C)CO)n3)c[nH]c2c1 | 47.11% |  |
| C[C@@H]1CN(CCOc2ccc(Cl)cc2)CC[C@@]1(O)C1CCOCC1 |  | -42.79% |
| O=C(O)C(F)(F)F.O=C(O)C(F)(F)F.c1csc(CN2Cc3nc(CN4CCCC4)oc3C2)c1 | -24.4% |  |
| O=C(N1CCOCC1CO)C1(c2cccs2)CCCC1 (configuration not stated) | -27.69% |  |
| COc1cc(-c2nc3c([nH]2)CCCNC3=O)cc(OC)c1OC |  | -56.65% |
| Cc1cc(F)c(S(=O)(=O)NCC(C)(C)N)cc1F.Cl |  | -16.06% |
| Cc1cc(N2CCN(C(=O)[C@@H]3C[C@@H]4C=C[C@H]3C4)CC2)nc2ccccc12 | 18.47% |  |
| CCN(Cc1ccc(O)c(C(=O)O)c1)CC1CCOCC1 |  | -62.42% |
| O=C(Nc1cc(CCC2CCN(CCO)CC2)ccn1)c1ccccn1 | 100.1% |  |
| CC(Nc1cccc(F)c1C#N)c1cccc(S(N)(=O)=O)c1 (configuration not stated) |  | 70.17% |
| Cc1nn(-c2ccccc2)c(C)c1CC(=O)NC1CC(=O)N(C)C1 (configuration not stated) |  | -14.36% |
| Cc1ccc(C)c(OCc2nnc(SCC3CCCN(C)C3)o2)c1 (configuration not stated) | 77.52% |  |
| Cc1noc(CNC(=O)NCCOc2ccc(Cl)cc2)n1 |  | -8.016% |
| Cc1ccc(CN(Cc2cccnc2)C2CC(C)(C)NC(C)(C)C2)s1.O=C(O)CC(O)(CC(=O)O)C(=O)O | 78.89% |  |
| CCNC(=O)[C@@H]1C[C@H](N)CN1Cc1ccc(Sc2ccc(C)cc2)o1 | 18.4% |  |
| O=C(C1CCC1)N1CCC2(CCCN2CC2CC2)CC1.O=C(O)C(F)(F)F | -53.73% |  |
| Cc1cncc(NC(=O)c2ccc(CN3CC[C@H](O)C3)cc2)c1 | -21.22% |  |
| Cc1nc[nH]c1CN1CCN(C(=O)C2(C)CC2)[C@H]2CS(=O)(=O)C[C@H]21 |  | 1.317% |

| SMILES | Percent Effect (30.3 µM, […]) | Percent Effect (30 µM, 30.03 µM) |
| --- | --- | --- |
| CCc1ncc2c(n1)CN(Cc1cccc3c1OCCO3)CC2 |  | -15.38% |
| C/N=C1\c2cc3cc(OC)ccc3n2CCN1Cc1ccccc1.O=C(O)C(F)(F)F |  | 28.46% |
| Cc1ccc(CNCc2c[nH]nc2C(C)(C)C)c(OC2CCOC2)c1 (configuration not stated) |  | -38.61% |
| CCNC(=O)NCCc1csc(N2CCCC2)n1 |  | -10.34% |
| NC(=O)C1CN(C(=O)Nc2cc(Cl)cc(Cl)c2)CCO1 (configuration not stated) |  | 103.3% |
| CN(C)C(=O)COC[C@@H]1CC[C@H]2[C@H](CCN2c2ncccn2)O1.O=C(O)C(F)(F)F |  | -8.509% |
| NC(=O)c1ccccc1NC(=O)CCN1CCN(c2ccccc2)CC1 |  | 4.761% |
| COc1ccccc1CN1CCCCC1c1n[nH]cc1-c1cc(C)no1.Cl (configuration not stated) | 99.66% |  |
| Nc1cc(-c2c[nH]nc2C2CCN(C(=O)C3CCCC3)C2)ccn1 (configuration not stated) | 38.23% |  |
| CC1(C)CC(N(Cc2cccnc2)Cc2cccnc2)CC(C)(C)N1.O=C(O)CC(O)(CC(=O)O)C(=O)O | 13.11% |  |
| Cc1ccc(CNCc2cccc3cn[nH]c23)c(OC2CCOC2)c1 (configuration not stated) |  | -32.61% |
| Nc1cc(-c2c[nH]nc2C2CCCCN2C(=O)C2CCCC2)ccn1 (configuration not stated) | 11.59% |  |
| O=C(Cc1cccc(F)c1)N1C[C@H]2CN(Cc3ccccn3)C[C@H]2C1.O=C(O)C(F)(F)F | -6.988% |  |
| Cl.c1nnc(Nc2cncc(C3CCCN3)n2)s1 (configuration not stated) | -8.347% |  |
| Cc1ncc(CN2CCCC2)c2cc(C(=O)c3ccc(Br)cc3)oc12.Cl |  | -13.22% |
| C[C@@H]1CN(C2CCN(Cc3nn(C)c4cccc(Cl)c34)CC2)C[C@H](C)O1 | 10.53% |  |
| COCC1c2c(cnn2CC2CC2)CCN1Cc1nccs1.O=C(O)C(F)(F)F.O=C(O)C(F)(F)F (configuration not stated) |  | 52.09% |
| Cc1ccc2nc(-c3nc4c([nH]3)CC(C)(C)CNC4=O)cn2c1 |  | 106.8% |
| CN(C)C(=O)CN1CCc2ncnc(NC3CCC3)c2CC1.O=C(O)C(F)(F)F | -31.13% |  |
